The nature of assay [1]: reducers of endogenous Her2 protein level, primary screen, SKBR3 breast tumor cells, AlphaScreen, ATP viability (AID 461;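 active means Her2 level under about 52% in both replicate screens, with viability over 70% of control, limit read from the data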;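 on Her2 level: lower value means less Her2 protein in the cells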;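 on viability: percent of carrier control wells set as 100% viability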). To be noted: 18-24 h, measured here: SKBR3 viability, ATP luminescence, at 10 µM. For orientation: Alpha assays give light when donor and acceptor beads are brought close together.
Assay [2] has as its target Receptor tyrosine-protein kinase erbB-2 (Homo sapiens) (UniProt P04626). The description is as above. To be noted: 18-24 h, at 10 µM, stronger effect = lower value.
Assay [3] can be described thus: SK-BR-3 cell growth inhibitors, pilot screen, 24 h, human (AID 572;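 active means viability at or below 10% of carrier control in both of two separate runs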;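 further: compound exposure lasted between 18 and 24 h rather than exactly 24 h; 100% = carrier-treated control wells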). To be noted: SK-BR-3 viability, CellTiter-Glo luminescence, at 10 µM, stronger effect = lower value. On the technique in general: ATP-based viability assays read luminescence as a measure of living cells.
The nature of assay [4]: HUVEC growth inhibition – cell-based, human, primary screen (AID 575;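 active means viability at or below 30% in both replicate assays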;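 further: 100% = median of untreated cell wells with 0.1% DMSO on each plate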). To be noted: HUVEC proliferation, CellTiter-Glo luminescence, 72 h; at 10 µM; stronger effect = lower value.
Assay [5] in a line: growth inhibitors of H69AR lung tumor, primary screen, human, duplicate replicates (AID 580;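 active means viability at or under a set limit in both replicates, limit being median viability minus 3 SD, cut at about 48% in these data, passing the limit was not always enough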;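 further: 100% = mean luminescence of untreated wells and 0% = no signal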). To be noted: H69AR lung tumor cells viability, ATP luminescence, 72 h; at 10 µM; stronger effect = lower value.
Assay [6] in a line: reversal of MRP1-mediated doxorubicin resistance, pilot screen, H69AR cells, doxorubicin co-treatment (AID 601;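 active means viability loss from added drug above about 55%, and viability with drug at most 40%, in both replicates, limit read from the data, passing the limit was not always enough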). To be noted: CellTiter-Glo, 72 h, at 10 µM; for differential viability (reversal): stronger effect = higher value.
The nature of assay [7]: 384-well plate pilot, post-Golgi transport modulator project, inhibition of yeast transport mutant growth (AID 636; in the data active means inhibition above about 31%). To be noted: absorbance 615 nm, about 18 h, stronger effect = higher value.
The nature of assay [8]: growth suppression of yeast trafficking mutant, preliminary HTS, modulators of trafficking downstream of Golgi apparatus project, 1536-format plate, OD 615 nm (AID 637). To be noted: yeast transport mutant growth, absorbance 615 nm, 18 h; stronger effect = higher value.
The nature of assay [9]: OD615 S. cerevisiae growth inhibition, permissive medium, pilot counter-assay, permissive growth control for S. cerevisiae lifespan shortening project (AID 705;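 active means growth inhibition above 25% in both replicates, a cutoff set 3 SD above the mean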). To be noted: OD615, 24 h, at 10 µM, stronger effect = higher value.
Assay [10] is described as follows: Restrictive medium S. cerevisiae growth inhibition, OD615, pilot screen of yeast lifespan reduction project, restrictive growth control (AID 706;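 active means growth inhibition above a set limit, 3 SD over mean compound inhibition, in both replicates, cut at about 43% in these data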;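 further: modified DeaD lifespan yeast strain shifted to restrictive glucose medium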). To be noted: OD615, 48 h, at 10 µM, stronger effect = higher value.
The nature of assay [11]: viability gain of MRP-1-high H69AR cells under doxorubicin, pilot screen, MRP-1 activator project, CellTiter-Glo, duplicate (AID 807;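 active means viability increase at or above a cutoff of the median across tested compounds plus 3 SD, cut at about 8.5% in these data, passing the limit was not always enough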;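 further: compound pretreatment 18-22 h then 72 h combined with doxorubicin; 0% = doxorubicin alone and 100% = vehicle without doxorubicin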). To be noted: H69AR viability with doxorubicin, CellTiter-Glo luminescence; at 10 µM; stronger effect = higher value.
The nature of assay [12]: growth suppression of beta-catenin knockout HCT116, pilot screen, human colon tumor cells (AID 823;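 active means cell viability at or below a set limit in both duplicate runs, the limit being the all-compound median minus 4 SD, cut at about 23% in these data, passing the limit was not always enough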;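 further: 0% = wells killed by 20 µM Hyamine and 100% = untreated DMSO cell wells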). To be noted: CellTiter-Glo, 60 h, at 10 µM, stronger effect = lower value.
A short description of assay [13]: growth suppression of PTEN-deleted HCT116, pilot screen, cell-based, HCT116 clonal line, CellTiter-Glo (AID 824;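 active means viability at or below 27.92% in each of two runs, the all-compound median minus 4 SD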;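 further: 0% = 20 µM Hyamine control and 100% = vehicle cell control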). To be noted: 60 h, at 10 µM, stronger effect = lower value.
Assay [14] in a line: inhibitors of the yeast RAM network, pilot screen, dse1pr::URA3 reporter, 5-FOA selection (AID 869;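 active means inhibition over a set limit, the all-compound mean plus 3 SD, in both replicate runs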;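 further: 0% = DMSO wells with no growth and 100% = 10 µM 1-NA-PP1 with full growth; RAM network block rescues cells from 5-FOA so hits raise OD615 growth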). To be noted: S. cerevisiae dse1pr::URA3 5-FOA growth, OD615, 2 d; at 10 µM; stronger effect = higher value; strain carries analog-sensitive mutant Cbk1 kinase.
Assay [15] is described as follows: RAM signaling pathway blockade in yeast – S. cerevisiae, Pdr1DBD-CYC8 efflux-inhibited sensitized strain, primary screen (AID 1298;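 active means RAM network inhibition above 8.4% in each of two replicates, 3 SD over the compound average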;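 further: 0% = DMSO untreated cells without growth and 100% = 10 µM 1-NA-PP1 full growth; higher means more yeast growth rescued from 5-FOA killing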). To be noted: S. cerevisiae cbk1-as DSE1-URA3 strain, 5-FOA growth OD615, 2 d; at 50 µM; stronger effect = higher value.
Where [16] appears, read: H69AR cells + 2 uM doxorubicin, measured here: viability with 2 uM doxorubicin, stronger effect = lower value.
Setting [17] is: H69AR cells, compound alone cytotoxicity.

Results filed as inconclusive are left out. Active and inactive are the calls of the source. Unless noted, no stated cut-off is given here; in the data, active means inhibition above about 30%; inactive means the rest.

Here are results for 5 compounds from PubChem BioAssay.

Sequence of Receptor tyrosine-protein kinase erbB-2 (Homo sapiens) (P04626 whole entry, looked up): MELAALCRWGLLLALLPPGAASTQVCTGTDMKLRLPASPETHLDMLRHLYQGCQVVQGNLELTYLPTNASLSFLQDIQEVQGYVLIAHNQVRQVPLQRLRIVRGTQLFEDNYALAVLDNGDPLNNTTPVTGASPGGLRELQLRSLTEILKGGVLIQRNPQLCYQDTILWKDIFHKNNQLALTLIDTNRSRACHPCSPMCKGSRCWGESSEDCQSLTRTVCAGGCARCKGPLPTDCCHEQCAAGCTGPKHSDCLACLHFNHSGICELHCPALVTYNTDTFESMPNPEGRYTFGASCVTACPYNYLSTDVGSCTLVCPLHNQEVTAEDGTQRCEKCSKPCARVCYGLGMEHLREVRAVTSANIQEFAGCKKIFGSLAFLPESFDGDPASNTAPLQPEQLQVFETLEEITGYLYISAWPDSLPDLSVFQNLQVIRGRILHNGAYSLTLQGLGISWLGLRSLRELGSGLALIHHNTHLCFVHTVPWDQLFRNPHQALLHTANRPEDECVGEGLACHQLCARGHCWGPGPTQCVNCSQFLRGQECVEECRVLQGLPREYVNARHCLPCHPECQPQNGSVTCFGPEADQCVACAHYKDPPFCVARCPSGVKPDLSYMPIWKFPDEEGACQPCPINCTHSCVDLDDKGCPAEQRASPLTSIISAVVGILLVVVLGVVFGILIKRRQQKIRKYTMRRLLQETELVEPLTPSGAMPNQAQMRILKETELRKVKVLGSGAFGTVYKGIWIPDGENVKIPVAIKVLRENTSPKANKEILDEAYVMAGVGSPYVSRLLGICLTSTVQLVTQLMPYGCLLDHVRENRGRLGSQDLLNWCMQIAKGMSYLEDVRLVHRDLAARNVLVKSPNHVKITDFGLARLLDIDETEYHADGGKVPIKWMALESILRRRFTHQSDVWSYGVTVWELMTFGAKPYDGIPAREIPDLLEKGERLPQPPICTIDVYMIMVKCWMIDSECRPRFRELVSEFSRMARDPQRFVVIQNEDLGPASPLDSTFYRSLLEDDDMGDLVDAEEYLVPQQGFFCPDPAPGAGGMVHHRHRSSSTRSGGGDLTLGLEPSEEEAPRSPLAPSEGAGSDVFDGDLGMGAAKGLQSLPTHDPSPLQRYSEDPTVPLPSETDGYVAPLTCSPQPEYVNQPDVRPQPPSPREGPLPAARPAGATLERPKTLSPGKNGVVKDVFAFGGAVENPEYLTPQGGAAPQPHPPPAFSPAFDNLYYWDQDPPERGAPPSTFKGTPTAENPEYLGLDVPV

By viability is commonly meant a read-out of living cells in per cent, often relative to untreated cells. In general, inhibition refers to the change of the read-out against control, counted positive when it falls. For the compound `CCOc1ccc(NC(=O)C(C)Sc2nnc(C)n2C)cc1` (stereo not given), the viability in assay [1] was 92%; in [3], 92% (inactive); in assay [4], 97.6% (inactive); in assay [5] it was 98.8% (inactive); in assay [6] (setting [16]), 96.1%; in assay [6] (setting [17]), 98.8%. The viability in [12] was 95.7% (inactive); in assay [13], 93.9% (inactive). The Her2 level in assay [2] is 126% (inactive). Moreover, the differential viability (reversal) in assay [6] (H69AR cells + 2 uM doxorubicin) is 2.75% (inactive). For the same compound, the figures for the inhibition in [7], in assay [8] and in [14] were -1.33% (inactive), -1.17% (inactive) and 0.705% (inactive), respectively. Besides, the figures for the growth inhibition in assay [9] and in [10] were -3.46% (inactive) and 3.31% (inactive), respectively. In addition, the viability increase in assay [11] was -0.82% (inactive). In addition, the RAM network inhibition in assay [15] was -0.63% (inactive).

`CCc1ccc(N2CC34C=CC(O3)C(C(=O)OC)C4C2=O)cc1` (stereo not given): the viability in assay [1] was 102%; in [3], 102% (inactive); in assay [4], 96.7% (inactive); in assay [5], 94.2% (inactive); in [6] (setting [16]), 82.2%; in assay [6] (setting [17]), 94.2%. For the same compound, the viability in assay [12] was 102% (inactive); in assay [13] it was 99.7% (inactive). Besides, the Her2 level in assay [2] is 104% (inactive). Further, the differential viability (reversal) in [6] (H69AR cells + 2 uM doxorubicin) was 12% (inactive). The inhibition in assay [7] was -2.8% (inactive); in assay [8] it was -1.17% (inactive); in assay [14] it was 0.255% (inactive). The growth inhibition in assay [9] is -6.25% (inactive); in assay [10] it was 3.24% (inactive). In addition, the viability increase in [11] is 0.55% (inactive). Also, in [15], the RAM network inhibition was 0.11% (inactive).

Turning to `O=C(NC1CCCC1)C1CCCN(S(=O)(=O)c2cccc3cccnc23)C1` (stereo not given), the viability in assay [1] was 102%; in assay [3], 102% (inactive); in assay [4], 115% (inactive); in [5], 98.8% (inactive); in assay [6] (setting [16]), 94.8%; in assay [6] (setting [17]), 98.8%. For the same compound, the figures for the viability in [12] and in assay [13] were 100% (inactive) and 99.3% (inactive), respectively. Also, in assay [2], the Her2 level is 116% (inactive). For the same compound, the differential viability (reversal) in assay [6] (H69AR cells + 2 uM doxorubicin) was 3.92% (inactive). Further, the figures for the inhibition in assay [7], in assay [8] and in assay [14] were -5.07% (inactive), 4.33% (inactive) and 0.7% (inactive), respectively. In addition, the growth inhibition was -9.46% (inactive) in [9] and 1.54% (inactive) in assay [10]. Besides, in [11], the viability increase was -1.04% (inactive). Further, in assay [15], the RAM network inhibition is 5.53% (inactive).

With `COc1cccc(-c2cc(C(F)(F)F)nc(NCc3ccco3)n2)c1`, the viability in [1] is 108%; in assay [3], 108% (inactive); in [4], 61.6% (inactive); in [5], 95.8% (inactive); in assay [6] (setting [16]), 87.7%; in assay [6] (setting [17]) it was 95.8%. Also, the viability in assay [12] was 70.9% (inactive); in assay [13] it was 67.6% (inactive). Further, the Her2 level in [2] is 94.5% (inactive). The differential viability (reversal) in assay [6] (H69AR cells + 2 uM doxorubicin) was 8.14% (inactive). Besides, the inhibition is -5.27% (inactive) in assay [7], -1.48% (inactive) in assay [8] and 2.38% (inactive) in [14]. For the same compound, the growth inhibition in assay [9] is 0.4% (inactive); in assay [10] it was 18% (inactive). Moreover, the viability increase in [11] is -3.81% (inactive). The RAM network inhibition in assay [15] was 8.17% (inactive).

Regarding `CCN1CCN(C(CNC(=O)c2ccc3c(c2)OCO3)c2cccnc2)CC1` (stereo not given), the viability in [1] is 89.5%; in [3] it was 89.5% (inactive); in assay [4], 86.4% (inactive); in assay [5], 99.6% (inactive); in assay [6] (setting [16]), 90%; in assay [6] (setting [17]), 99.6%. In addition, the viability in [12] is 104% (inactive); in assay [13], 96.2% (inactive). For the same compound, the Her2 level in [2] was 93% (inactive). In [6] (H69AR cells + 2 uM doxorubicin), the differential viability (reversal) was 9.62% (inactive). Further, the inhibition in [7] is -2% (inactive); in assay [8], -6.23% (inactive); in assay [14], 1.35% (inactive). For the same compound, the growth inhibition was -12.5% (inactive) in [9] and -4.73% (inactive) in assay [10]. Further, the viability increase in assay [11] is 0.44% (inactive). Further, the RAM network inhibition in [15] is 5.59% (inactive).
